Results on 13 molecules are retold here after PubChem BioAssay (Tox21).

A short description of experiment [1]: qHTS assay to test for compound auto fluorescence at 535 nm (green) in HEK293 cells (AID 720680).
Experiment [2] is described as follows: qHTS assay to test for compound auto fluorescence at 460 nm (blue) in HEK293 cell free culture (AID 720681). The gist of the method: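 Test compounds were pinned into cell-free culture medium (DMEM with 10% FBS) and fluorescence was read directly at Ex/Em 405/460 nm. Signals were expressed as fluorescence equivalents of triamterene, with DMSO vehicle as control.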
(In general: In qHTS, concentration-response curves come from the screen itself.)

The nature of experiment [3]: qHTS assay to test for compound auto fluorescence at 535 nm (green) in HEK293 cell free culture (AID 720682). Summed up:
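No cells present: wells hold DMEM supplemented with 10% FBS, into which compound or vehicle is pinned. Green emission is then recorded (485 nm excitation, 535 nm emission) and scaled to fluorescein.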

Experiment [4] in a line: qHTS assay to test for compound auto fluorescence at 590 nm (red) in HEK293 cell free culture (AID 720683). Summed up:
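Tox21 10K library compounds were pinned into cell-free DMEM with 10% FBS and fluorescence was read at excitation 540 nm. Activity is expressed as Rose Bengal sodium equivalency.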

The nature of experiment [5]: qHTS assay to test for compound auto fluorescence at 590 nm (red) in HepG2 cell free culture (AID 720684). Summed up: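 Readout: intrinsic compound fluorescence at 590 nm emission after 540 nm excitation, scaled to Rose Bengal sodium. Matrix was cell-free MEM with 10% FBS; DMSO vehicle wells served as control.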
Experiment [6] can be described thus: qHTS assay to test for compound auto fluorescence at 460 nm (blue) in HepG2 cell free culture (AID 720685). Summed up: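 Cell-free plates of MEM plus 10% FBS received 23 nL compound or DMSO vehicle; blue-channel (405/460 nm) intensity scored against triamterene as reference fluorophore.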
The nature of experiment [7]: qHTS assay to test for compound auto fluorescence at 535 nm (green) in HepG2 cell free culture (AID 720686).
Experiment [8] in a line: qHTS assay to test for compound auto fluorescence at 460 nm (blue) in HepG2 cells (AID 720687). The gist of the method:
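Cells (2,000/well in MEM with 10% FBS) attached overnight at 37 C, then were exposed to compound or DMSO for 1 hr at 37 C, 5% CO2. Fluorescence read at Ex/Em 405/460 nm, expressed as triamterene-equivalent signal.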

Experiment [9] in a line: qHTS assay to identify small molecule antagonists of the glucocorticoid receptor (GR) signaling pathway - cell viability counter screen (AID 720693). Also: nearly all actives have a fitted effect of over 55% in size.
Experiment [10] is described as follows: qHTS assay for identifying genotoxic compounds that show differential cytotoxicity against isogenic chicken DT40 cell lines with known DNA damage response pathways - wild type cell line (AID 743012). Also: nearly all actives have a fitted effect of over 60% in size. Also: potency is read from the fitted curve at half-maximal effect. The gist of the method: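 Luminescent ATP viability signal (CellTiter-Glo, 30 min RT) recorded after wild type DT40 cells were incubated with compounds for 40 h at 37 C/5% CO2.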

Experiment [11] is described as follows: qHTS assay for identifying genotoxic compounds that show differential cytotoxicity against isogenic chicken DT40 cell lines with known DNA damage response pathways - Rev3 mutant cell line (AID 743014). Also: nearly all actives have a fitted effect of over 55% in size. Also: potency is read from the fitted curve at half-maximal effect.
Experiment [12] in a line: qHTS assay for identifying genotoxic compounds that show differential cytotoxicity against isogenic chicken DT40 cell lines with known DNA damage response pathways - Rad54/Ku70 mutant cell line (AID 743015). Also: nearly all actives have a fitted effect of over 60% in size. Also: potency is read from the fitted curve at half-maximal effect.
Experiment [13] in a line: qHTS assay to identify small molecule antagonists of the androgen receptor (AR) signaling pathway - cell viability counter screen (AID 743033; also: nearly all actives have a fitted effect of over 45% in size).
Experiment [14] can be described thus: qHTS assay to identify small molecule antagonists of the androgen receptor (AR) signaling pathway using the MDA cell line - cell viability counter screen (AID 743041; also: nearly all actives have a fitted effect of over 45% in size). The gist of the method:
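qHTS viability read-out; MDA-kb2 AR-luc; R1881-stimulated; 16 h exposure at 37C, 0% CO2; CellTiter-Fluor, 30 min; fluorescence intensity.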

The nature of experiment [15]: qHTS assay to identify small molecule antagonists of the thyroid receptor (TR) signaling pathway - cell viability counter screen (AID 743064). Also: nearly all actives have a fitted effect of over 50% in size. Also: potency is read from the fitted curve at half-maximal effect. The gist of the method:
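Rat GH3 pituitary tumor cells stably expressing two TR response elements driving luciferase were plated, rested 4 h, then dosed with library compounds and T3 (1 nM final). After 23.5 h at 37 °C, CellTiter-Fluor was added for 30 min and fluorescence recorded.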

Experiment [16] addresses Glucocorticoid receptor (Homo sapiens) (UniProt P04150). The experiment in a line: qHTS assay to identify small molecule agonists of the glucocorticoid receptor (GR) signaling pathway (AID 720691; active = well fitted activation curve with a large enough effect in the signal ratio in the repeat runs, not every such curve was filed as active; the % refers to the signal ratio). The gist of the method: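 Cells: GR-bla HeLa, endogenous GR with stably integrated GRE-beta-lactamase reporter. Treatment 18 h, 37 C, compounds delivered in DMSO. Detection via LiveBLAzer B/G FRET substrate, 2 h RT, fluorescence intensity.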

The target of experiment [17] is Androgen receptor (Homo sapiens) (UniProt P10275). As to the kind of experiment: qHTS assay to identify small molecule antagonists of the androgen receptor (AR) signaling pathway (AID 743035; active = well fitted inhibition curve with a large enough effect in the signal ratio in the repeat runs, not every such curve was filed as active; the % refers to the signal ratio). The gist of the method: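 Quantitative HTS of the Tox21 10K library used HEK293 AR-UAS-bla cells stimulated with R1881 alongside compound for 16 h at 37C, followed by beta-lactamase FRET detection (LiveBLAzer B/G, 2 h, RT).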

Experiment [18] shares this target. As to the kind of experiment: qHTS assay to identify small molecule agonists of the androgen receptor (AR) signaling pathway using the MDA cell line (AID 743040; also: nearly all actives have a fitted effect of over 20% in size). Summed up:
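Agonist activity is measured as luciferase luminescence in human MDA-kb2 cells whose MMTV reporter responds to both AR and GR. Compounds in DMSO incubate 16 h at 37C, 0% CO2, and ONE-Glo is read after 30 min.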

The target is the same in experiment [19]. The experiment in a line: qHTS assay to identify small molecule agonists of the androgen receptor (AR) signaling pathway (AID 743036; active = well fitted activation curve with a large enough effect in the signal ratio in the repeat runs, with a control signal flat, not every such curve was filed as active; the % refers to the signal ratio). The gist of the method:
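Quantitative HTS of the Tox21 10K library in HEK293 cells bearing a stably integrated UAS-controlled beta-lactamase reporter. Compound exposure lasted 16 h at 37C. Reporter activity was detected by FRET substrate fluorescence after 2 h at room temperature.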

Values without a mark were called inactive. Records with an inconclusive call do not appear. Calls of active or inactive are those of the source. Unless noted, calls follow the shape of the dose curve; as a rule, active = well fitted curve in the direction sought with a large enough effect in the repeat runs; inconclusive = weak or mixed curves; inactive = no such curve, though single readings can be large; an effect the other way counts as inactive or inconclusive.
% is scaled to controls: 0 for no effect and ±100 for the full control effect.

Glucocorticoid receptor (Homo sapiens), sequence (P04150 whole entry, looked up): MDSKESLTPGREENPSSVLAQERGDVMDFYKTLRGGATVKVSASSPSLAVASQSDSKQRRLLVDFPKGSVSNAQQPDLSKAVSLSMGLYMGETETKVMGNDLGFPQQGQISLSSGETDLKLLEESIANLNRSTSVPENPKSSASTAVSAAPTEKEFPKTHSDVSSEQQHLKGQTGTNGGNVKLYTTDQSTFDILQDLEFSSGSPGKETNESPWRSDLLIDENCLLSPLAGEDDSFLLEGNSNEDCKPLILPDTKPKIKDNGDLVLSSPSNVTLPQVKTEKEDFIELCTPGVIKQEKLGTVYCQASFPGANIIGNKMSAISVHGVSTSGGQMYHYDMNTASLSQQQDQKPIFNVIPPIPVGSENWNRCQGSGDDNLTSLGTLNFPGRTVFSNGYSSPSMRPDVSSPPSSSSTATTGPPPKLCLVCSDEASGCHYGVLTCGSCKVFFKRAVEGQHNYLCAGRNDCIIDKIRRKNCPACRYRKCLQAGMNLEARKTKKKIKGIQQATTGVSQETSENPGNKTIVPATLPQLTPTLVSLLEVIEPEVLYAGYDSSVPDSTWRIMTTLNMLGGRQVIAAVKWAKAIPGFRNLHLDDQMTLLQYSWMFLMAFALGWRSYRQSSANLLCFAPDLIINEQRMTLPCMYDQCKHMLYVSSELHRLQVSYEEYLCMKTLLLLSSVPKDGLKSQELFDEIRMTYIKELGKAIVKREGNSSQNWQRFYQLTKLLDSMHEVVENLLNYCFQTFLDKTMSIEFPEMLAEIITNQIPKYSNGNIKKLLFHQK
Androgen receptor (Homo sapiens), sequence (P10275 whole entry, looked up): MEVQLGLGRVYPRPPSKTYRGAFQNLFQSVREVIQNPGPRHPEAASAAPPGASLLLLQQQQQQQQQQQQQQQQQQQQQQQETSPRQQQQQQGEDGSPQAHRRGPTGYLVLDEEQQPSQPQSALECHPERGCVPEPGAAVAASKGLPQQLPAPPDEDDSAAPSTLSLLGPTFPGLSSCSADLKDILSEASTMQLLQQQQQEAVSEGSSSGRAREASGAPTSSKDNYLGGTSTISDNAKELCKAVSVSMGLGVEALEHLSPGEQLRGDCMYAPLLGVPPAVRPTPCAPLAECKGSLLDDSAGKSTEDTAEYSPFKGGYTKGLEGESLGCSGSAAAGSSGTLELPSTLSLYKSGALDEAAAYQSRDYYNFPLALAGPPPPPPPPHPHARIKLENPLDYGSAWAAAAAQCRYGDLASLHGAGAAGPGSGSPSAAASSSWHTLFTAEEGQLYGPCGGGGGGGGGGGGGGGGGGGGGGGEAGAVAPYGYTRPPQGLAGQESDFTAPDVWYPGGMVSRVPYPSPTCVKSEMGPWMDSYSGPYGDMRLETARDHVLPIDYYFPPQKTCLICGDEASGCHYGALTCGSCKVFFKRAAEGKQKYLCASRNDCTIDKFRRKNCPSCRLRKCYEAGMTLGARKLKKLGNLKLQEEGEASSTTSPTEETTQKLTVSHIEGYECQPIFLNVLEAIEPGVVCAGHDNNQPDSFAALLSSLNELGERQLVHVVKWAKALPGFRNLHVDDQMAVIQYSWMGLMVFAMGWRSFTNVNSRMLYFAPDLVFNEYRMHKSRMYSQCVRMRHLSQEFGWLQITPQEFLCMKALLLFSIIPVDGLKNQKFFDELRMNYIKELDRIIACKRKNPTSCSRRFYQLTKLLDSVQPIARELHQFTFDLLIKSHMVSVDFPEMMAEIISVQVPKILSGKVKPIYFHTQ

`O=C(O)c1cccc(Cl)c1`: the call in experiment [1], in [2], in experiment [3], in experiment [4], in experiment [5] and in [6] was inactive. The call in experiment [7] and in experiment [8] was inactive. Besides, the Potency result in experiment [9], in experiment [10], in [11], in experiment [12], in experiment [13] and in experiment [14] was “inactive” throughout. Moreover, in experiment [15], the Potency entry was “inactive”.

Take `CN1CCC(O)(c2ccc(F)cc2)C(C(=O)c2ccc(F)cc2)C1` (stereo not given): the result in experiment [1], in [2], in experiment [3], in [4], in experiment [5] and in [6] was inactive. For the same molecule, the result in experiment [7], in [8] and in experiment [16] was inactive. In addition, the Potency result in experiment [9] and in [13] was “inactive” throughout. The Potency in experiment [10] was 9.44 µM (active); in [11] it was 13.3 µM (active); in experiment [12], 13.3 µM (active); in experiment [15], 21.1 µM (active).

Turning to `CCCCOC(=O)c1ccccc1C(=O)O`, the call in experiment [1], in [2], in experiment [3], in experiment [4], in [5] and in experiment [6] was inactive. Moreover, the outcome in experiment [7] and in experiment [8] was inactive. For the same molecule, the Potency entry in experiment [9], in experiment [10], in experiment [11], in experiment [12], in [13] and in experiment [17] was “inactive” in each case. For the same molecule, the Potency entry in [18], in [14] and in [15] was “inactive” in each case.

On to `O=[N+]([O-])c1cc(Cl)c(Cl)c(Cl)c1`, for which the molecule was called inactive in experiment [1], in experiment [2], in experiment [3], in [4], in experiment [5] and in experiment [6]. The outcome in experiment [7] and in experiment [8] was inactive. Also, the Potency entry in experiment [9], in experiment [10], in experiment [11], in [12], in [13] and in experiment [14] was “inactive” throughout.

With `CC(N)=S`, the molecule was classed as inactive in experiment [1], in [2], in experiment [3], in experiment [4], in experiment [5] and in experiment [6]. The result in experiment [7] and in experiment [8] was inactive. In addition, the Potency entry in experiment [9], in experiment [10], in experiment [11], in experiment [12], in experiment [13] and in experiment [14] was “inactive” each time. For the same molecule, in experiment [15], the Potency result is “inactive”.

With `CNC(=O)Oc1c(C(C)(C)C)cc(C)cc1C(C)(C)C`, the result in experiment [1], in experiment [2], in experiment [3], in [4], in experiment [5] and in [6] was inactive. Besides, the molecule was classed as inactive in experiment [7], in [8] and in [19]. For the same molecule, the Potency entry in experiment [9], in [10], in [11], in experiment [13], in [17] and in [18] was “inactive” throughout. In [14], the Potency entry was “inactive”.

As for `CC(C)(C)NCC(O)c1cc(Cl)c(N)c(Cl)c1` (stereo not given), the outcome in experiment [1], in experiment [2], in experiment [3], in experiment [4], in [5] and in [6] was inactive. In addition, the result in [7], in experiment [8] and in experiment [19] was inactive. For the same molecule, the Potency entry in [9], in experiment [10], in experiment [12], in [17], in experiment [18] and in [14] was “inactive” in each case.

For `O=NN1CCN(N=O)CC1`, the outcome in [1], in [2], in experiment [3], in experiment [4], in experiment [5] and in experiment [6] was inactive. For the same molecule, the outcome in experiment [7] and in experiment [8] was inactive. Also, the Potency entry in experiment [9], in experiment [10], in experiment [11], in experiment [12], in experiment [13] and in [14] was “inactive” each time. The Potency entry in [15] was “inactive”.

Consider `COCC(=O)N(c1c(C)cccc1C)N1CCOC1=O`, for which the outcome in [1], in [2], in [3], in experiment [4], in [5] and in [6] was inactive. The call in experiment [7] and in [8] was inactive. Besides, the Potency result in experiment [9], in experiment [10], in [11], in [12], in experiment [13] and in experiment [14] was “inactive” in each case.

On to `CCC(C)n1c(=O)[nH]c(C)c(Br)c1=O` (stereo not given), for which the result in experiment [1], in experiment [2], in [3], in experiment [4], in [5] and in [6] was inactive. Moreover, the molecule was classed as inactive in [7] and in [8]. Besides, the Potency result in [9], in experiment [10], in [12], in experiment [13], in [14] and in experiment [15] was “inactive” each time.

As for `O=C(CCN1CC1)OCC(CO)(COC(=O)CCN1CC1)COC(=O)CCN1CC1`, the call in experiment [1], in experiment [2], in [3], in experiment [4], in [5] and in experiment [6] was inactive. Moreover, the call in [7], in experiment [8] and in [16] was inactive. For the same molecule, the Potency result in [9], in experiment [10], in experiment [11], in experiment [12], in experiment [13] and in experiment [14] was “inactive” throughout. The Potency entry in experiment [15] was “inactive”.

Take `OC(c1ccccc1)(c1ccccc1)C1CCNCC1`: the fluorescence, % of fluorescein in [1] is 0.0137% [at 18.6 µM]. For the same molecule, the fluorescence, % of fluorescent control in experiment [2] was 0.0014% [at 18.6 µM]; in experiment [4] it was 0.068% [at 18.6 µM]; in experiment [6] it was -0.0381% [at 18.6 µM]; in experiment [8], 0.186% [at 18.6 µM]. Further, in [3], the activity change is 0.0163% [at 18.6 µM]. In addition, in experiment [5], the fluorescence, % of Rose Bengal is -0.191% [at 18.6 µM]. In experiment [7], the fluorescence, % of fluorescein control was -0.0573% [at 18.6 µM]. Moreover, the molecule was called inactive in experiment [16]. Moreover, the Potency entry in experiment [9], in experiment [11], in experiment [13] and in [14] was “inactive” each time. Moreover, the Potency in [10] was 11.4 µM (active).

For the molecule `COC(C)(C)C`, the outcome in experiment [1], in experiment [2], in [3], in experiment [4], in [5] and in [6] was inactive. Besides, the outcome in experiment [7] and in [8] was inactive. Further, the Potency entry in experiment [9], in experiment [10], in experiment [11], in experiment [12], in [13] and in [14] was “inactive” throughout. Moreover, the Potency entry in [15] is “inactive”.
